About 83,000 compounds went through this panel and 20% of them were active in at least one assay; those are over-represented in the sample as a whole.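 How to read the values: 0–100, growth inhibition (40 = 60% inhibited); 0, no net growth; -100 to 0, cell death (-40 = 40% of starting cells died; -100 = all dead).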 A number with no mark means an inactive call. Activity calls are given as the source filed them. How the source made its calls: active means growth percent below 10; inactive means the rest.
What was measured:
Assay in all cases: NCI-60 one-dose screen, 48 h (100 = growth as untreated, 0 = no growth, -100 = all killed)
EKVX NSCLC = conditions: 10 µM unless noted
SN12C renal = conditions: 10 µM unless noted
UO-31 renal = conditions: 10 µM unless noted
TK-10 renal = conditions: 10 µM unless noted
ACHN renal = conditions: 10 µM unless noted
CAKI-1 renal = conditions: 10 µM
CCRF-CEM leukemia = conditions: 10 µM unless noted
MOLT-4 leukemia = conditions: 10 µM unless noted
SR leukemia = conditions: 10 µM unless noted
RPMI-8226 leukemia = conditions: 10 µM unless noted
OVCAR-8 ovarian = conditions: 10 µM unless noted
OVCAR-5 ovarian = conditions: 10 µM unless noted
OVCAR-4 ovarian = conditions: 10 µM unless noted
SK-OV-3 ovarian = conditions: 10 µM unless noted
IGROV1 ovarian = conditions: 10 µM unless noted
HS 578T breast = conditions: 10 µM unless noted
NCI/ADR-RES ovarian = conditions: 10 µM unless noted
A498 renal = conditions: 10 µM unless noted

| Structure (SMILES) | growth (EKVX NSCLC) | growth (SN12C renal) | growth (UO-31 renal) | growth (TK-10 renal) | growth (ACHN renal) | growth (CAKI-1 renal) | growth (CCRF-CEM leukemia) | growth (MOLT-4 leukemia) [%] | growth (SR leukemia) | growth (RPMI-8226 leukemia) | growth (OVCAR-8 ovarian) | growth (OVCAR-5 ovarian) | growth (OVCAR-4 ovarian) | growth (SK-OV-3 ovarian) [%] | growth (IGROV1 ovarian) | growth (HS 578T breast) | growth (NCI/ADR-RES ovarian) | growth (A498 renal) |
| --- | --- | --- | --- | --- | --- | --- | --- | --- | --- | --- | --- | --- | --- | --- | --- | --- | --- | --- |
| Nc1nc(-c2cccc([N+](=O)[O-])c2)c(N=Nc2ccccc2Cl)s1 | 79.6% | 73.7% | 63.8% | 85.7% | 63.2% | 28.8% | 66.8% | 68.7 | 59.1% | 68.5% | 56.8% | 93.7% | 63.1% | 99.5 | 74.8% | 56.8% | 59.9% |  |
| CCc1ccc(NC(=O)N[C@@H](Cc2cccc(F)c2)C(=O)N[C@@H]2C(=O)N3CCC[C@H]3C(=O)N3CCCC[C@H]3C(=O)N[C@@H](C)C(=O)N3C[C@H](C)C[C@H]3C(=O)O[C@H]2C)c(F)c1 | 31.1% | 21% | 26.3% | 50.3% | 27.4% | 17.8% | 33.9% | 32 | 21.2% | 12.3% | 23.1% | 23.9% | 23.9% | 24.9 | 35.9% | 26.3% | 18.4% |  |
| COc1cc2c3c(n(CCCNC4CCCCC4)c(=O)c2cc1OC)-c1cc2c(cc1C3=O)OCO2 | -65.3% (active) | -70.3% (active) | 84.5% | -95% (active) | -6.15% (active) | 73.9% | -25.3% (active) |  |  | -46.5% (active) | -66.8% (active) | -86.4% (active) | 93.2% | 104 |  | 90.5% | -22.9% (active) | 86.2% |
| COc1cc2c3c(n(CCCN4CCC[C@H]4C(N)=O)c(=O)c2cc1OC)-c1cc2c(cc1C3=O)OCO2 | 36.2% | 17% | 17.5% | 59% | 0.589% (active) | 14.6% | -4.01% (active) |  |  | -26.3% (active) | -44.9% (active) |  | 21.7% |  | 33.7% | 70.9% | 9.81% (active) | -31% (active) |
| CCOC(=O)c1c(Nc2ccccc2)nn2c(-c3ccc(Br)cc3)ccnc12 | 81.5% | 68.3% | 65.1% | 90.6% | 34% | 57.6% | 85.8% | 87.6 | 70.7% | 95.8% | 69.2% | 80.4% | 53.5% | 59.2 | 71% | 62.8% | 59.8% |  |
| Cn1cc(-c2nn3cc(-c4cccnc4)nc3s2)c2ccccc21 | 43.8% | 33.4% | 32.2% | 80.5% | 48.1% | 43.5% | 38% |  |  |  | 36.4% | 36.6% | 76.6% | 50.7 | 40.2% | 31.3% | 18.9% | 36.6% |
| COc1cc(OC)c(S(N)(=O)=O)cc1C(=O)/C=C/c1ccccc1 | 77.2% | 11.3% | 33.8% | 19.9% | 27.7% | 30.2% | 15.1% | 29.2 | 8.18% (active) | 18.5% | 65.3% | 27.1% | 77.7% | 81.1 | 25.7% | 26.5% | 48.3% |  |
| Cc1cc(=O)n2nc(-c3c[nH]c4ccccc34)sc2n1 | 95.3% | 94.5% | 82.1% | 128% | 96.1% | 99.8% | 115% |  |  | 128% | 98.7% |  | 104% | 103 | 89.9% | 96.4% | 98% | 95.1% |
| CN1C(=O)/C(=C/C=C/c2ccco2)SC1=S | 87.2% | 84.6% | 58.3% | 113% | 75.7% | 95.2% | 60.8% | 90.3 | 79.6% | 64.4% | 71.1% | 87.5% | 96.1% | 98.9 | 54.3% | 98.1% | 75.6% |  |
| C/C(=C(/c1ccc(O)cc1)c1ccc(OCCN2CCCC2)cc1)c1ccc(Cl)cc1 | 57.4% | 66% | 53.8% | 84.5% | 33.7% | 41.9% | 43.6% |  |  | -4.71% (active) | 64.6% | 60.1% | 65.4% | 76.7 |  | 48.4% | 64.2% | 56.5% |
| Clc1ccccc1/C=C/c1nn2c(-c3ccncc3)nnc2s1 | 94.2% | 103% | 93.1% | 126% | 104% | 87.9% | 97.6% |  |  |  | 103% | 109% | 103% | 121 | 102% | 97.7% | 106% | 95.2% |
| Cc1ccccc1NC1CC(=O)N(c2ccc(Cl)cc2Cl)C1=O (centres undefined) | 96.7% | 103% | 92.3% | 99.3% | 104% | 89.9% | 112% | 117 | 102% | 102% | 103% | 107% | 97.5% | 108 | 101% | 99.6% | 99.9% |  |
| COc1ccc(-c2nc3cc(Cl)c(Cl)cc3n2CC(=O)N=Nc2c(O)[nH]c3ccc(Br)cc23)cc1 | 4.81% (active) | -20.1% (active) | -34.9% (active) | 6.26% (active) | -83% (active) | -76.8% (active) | 39% | 36.4 | 36.4% | 31.8% | 12% | -5.99% (active) | -43.9% (active) | 13.5 | -37.9% (active) | -8.55% (active) | -1.87% (active) |  |
| C(=C(\C1=NCCN1)n1cnc2ccccc21)/c1ccc2ccccc2c1 | 73.2% | 73.3% | 68% | 77.8% | 72.9% | 53.3% | 63.5% | 67 | 42.5% | 67.1% | 88.5% | 79.4% | 72.6% | 66 | 81.2% | 57.6% | 76.6% |  |
| CC(C)(C)CC(C)(C)n1nnnc1C(Nc1ccccc1)c1cc2cccc3ccc4cccc1c4c32 (centres undefined) | 73.5% | 78.4% | 73.1% | 94.6% | 87.5% | 55.8% | 86.7% | 73.2 | 82.3% | 82.2% | 86.4% | 85.3% | 82.7% | 87.1 | 92.6% | 90.3% | 81.7% |  |
| COc1ccc([C@@H]2[C@@H](O)C(=O)N2c2cc(OC)c(OC)c(OC)c2)cc1Cl | 52.4% | 25.6% | 31.8% | 89.4% | 27.9% | 30.6% | 19.6% |  |  | 28.4% | -11.7% (active) | 28.9% | 68.7% |  | 27.1% | 8.59% (active) | -21.2% (active) | -16.9% (active) |
| COc1ccc(CCN2C(=O)CSC2=S)cc1OC | 103% | 93% | 83% | 55.6% | 100% | 84.6% | 63% | 88.7 | 64.6% | 32.8% | 98.6% | 104% | 100% | 99.1 | 102% | 104% | 101% |  |
